Env fusion inh – HIV envelope-mediated fusion inhibition. AID 651610. HeLa-JRFL Env/CEM21 cell fusion, luciferase. 360,000 compounds, 1.1% hits. inhibition, % at 12.3 µM;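 active means mean replicate inhibition score of at least 50 and every replicate individually at or above 50; inconclusive means only one of the two criteria met; inactive means mean below 50 and not all replicates reaching 50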
PGC1a acetyl inh – modulators of PGC1a acetylation; AID 651687; inhibition, % at 15.6 µM; U2OS PGC1a acetylation, AlphaScreen anti-acetyl-lysine; with virally co-expressed GCN5 acetyltransferase; 350,000 compounds, 0.17% hits;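 active means every replicate shows inhibition of at least 40%; inconclusive means mean inhibition at least 40% but some replicate below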
F508del corr – correctors of CFTR F508del function in bronchial epithelial cells | CFBE cells, YFP halide quenching; stimulated with forskolin plus potentiator P3; % fluorescence drop versus neutral controls | activity (quench increase), % at 7.58 µM | 350,000 compounds, 0.36% hits | AID 720511;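 active means mean added fluorescence quench of at least 8% versus neutral control, with both replicates also reaching 8%; inconclusive means only one of the mean or replicate conditions met; inactive means mean below 8% and not both replicates reaching 8%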;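 further: cells transiently co-express mutant CFTR-F508del with the halide-sensitive YFP; corrector assay measuring rescue of mutant channel to the surface after 24 h compound exposure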
PAX8 reporter – PAX8 transcriptional activity inhibition. RMG-I TPO-luciferase reporter, SteadyGlo, 24 h. inhibition, % at 12.6 µM. 360,000 compounds, 1.2% hits. AID 652154;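 active means mean replicate inhibition at least 60% with every replicate also reaching 60%; inconclusive means only one of the two criteria is met; inactive means mean below 60% and not all replicates reaching 60%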;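 further: luciferase light reporting Pax8 driven TPO promoter activity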
EWS-Fli block – inhibitors of EWS/Fli oncoprotein transcriptional activity; 350,000 compounds, 0.67% hits; AID 651661; A673 NR0B1-luciferase reporter, viability-normalised; inhibition, % at 12.6 µM;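 active means mean inhibition of at least 50% after viability correction, with every replicate also passing that limit; inconclusive means mean reaches 50% but only one of two replicates passes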;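 further: firefly luciferase signal divided by Alamar Blue viability fluorescence both relative to DMSO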
INS-1E GSIS act – primary screen for activators of insulin secretion dependent on glucose, INS-1E cells, GLuc reporter luminescence; INS-1E GLuc reporter insulin secretion, 2-3 h; activation, % at 16.6 µM; 370,000 compounds, 0.61% hits; AID 743287;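 active means lowest replicate activation of at least 40%, so every replicate reaches that level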
DNA binding – binds DNA displacing acridine orange | shares compounds with EWS-Fli block | salmon sperm DNA acridine orange fluorescence polarization | AC35, µM (series often up to 68 µM) | 640 compounds, 2% hits | AID 720586;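 active means fitted curve reaches a 35% signal fall AC35 below twice the sample's top valid tested dose, actives reach about 48 µM in these data; inactive means the rest, including activity in the rising direction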;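 further: lower polarization ratio signals compound binding to DNA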
C2C12 COX5a inh – inhibitors of PGC-1a target COX5a expression in C2C12 myotubes; 45 tested, under 10 active; shares compounds with PGC1a acetyl inh; AID 743461; C2C12 myotubes PGC-1a adenovirus, COX5a qPCR; maximal activity, %;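 active means fitted dose curve reaching 40% activity at or below the highest valid dose tested; inconclusive means flat fit between 30% and 70%, or an unusable fit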
AID743468 – change in PGC-1a target gene PDK4 expression, dose response, C2C12 myotubes, RT-qPCR, cherry-pick; AID 743468; PGC-1a adenovirus, PDK4 mRNA qPCR; shares compounds with PGC1a acetyl inh; 45 tested, under 10 active; PDK4 expression increase, % at 19.5 µM;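 active means fitted curve reaching a 40% PDK4 expression rise at or below the top valid tested dose; inconclusive means no clear call, values can overlap the other calls; inactive means the rest, including shifts the wrong way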
Of the large screens only hits and unclear results are named; the others gave an inactive call (follow-up assays come after a bar, where shown). A selection: hits, their analogues and other compounds. The true share with any hit is near 2.7%.

CC(=O)OC1CC(OC2C(O)CC(OC3C(O)CC(OC4CCC5(C)C(CCC6C5CCC5(C)C(C7=CC(=O)OC7)C(O)CC65O)C4)OC3C)OC2C)OC(C)C1OC1OC(CO)C(O)C(O)C1O (centres undefined)	Env fusion inh 85, PGC1a acetyl inh inconclusive, PAX8 reporter 104, EWS-Fli block 63 | DNA binding inactive
CC[C@@H]1C[C@H]2CC[C@H](O2)[C@H](C)C(=O)O[C@@H](C)C[C@@H]2CC[C@@H](O2)[C@@H](C)C(=O)O[C@H](C)C[C@H]2CC[C@H](O2)[C@H](C)C(=O)O[C@@H](C)C[C@@H]2CC[C@@H](O2)[C@@H](C)C(=O)O1	EWS-Fli block 54 (no result: Env fusion inh, PGC1a acetyl inh, PAX8 reporter) | DNA binding inactive
O=C(O)[C@@H]1[C@@H](CO)[C@@H]2Cn3c(ccc(-c4ccncc4)c3=O)[C@H]1N2C(=O)C1CCCCC1	none (no result: Env fusion inh, PGC1a acetyl inh, PAX8 reporter)
O=C(Cc1ccccc1)N1CCCCN2[C@H](CO)[C@H](c3ccc(C#Cc4ccccc4)cc3)[C@@H]2C1	none (no result: Env fusion inh, EWS-Fli block)
CN1[C@@H]2c3cccc(=O)n3C[C@H]1[C@H](CO)[C@H]2C(=O)NCC1CC1	none (no result: PGC1a acetyl inh, F508del corr)
CC(=O)OC1CC2(O)C3CCC4CC(O)CCC4(C)C3CCC2(C)C1C1=CC(=O)OC1 (centres undefined)	Env fusion inh 102, PGC1a acetyl inh 65, EWS-Fli block 63 (no result: PAX8 reporter) | DNA binding inactive
CC(=O)O[C@@H]1CC[C@]2(C)C3CC[C@@]4(C)C(C[C@@H](O)[C@@H]4O)C3[C@@H](OC(C)=O)C[C@H]2C1 (some centres undefined)	none (no result: PAX8 reporter, INS-1E GSIS act)
O=c1[nH]c2ccccc2n1C1CCN(C(c2cc3ccccc3o2)c2nnnn2Cc2ccccc2)CC1 (centres undefined)	PGC1a acetyl inh 49, PAX8 reporter 108 | C2C12 COX5a inh inactive | AID743468 inactive

High-throughput results (PubChem BioAssay)
